Experimental data taken from PubChem BioAssay (Tox21).
Records with an inconclusive call do not appear. Where a structure was tested more than once in an assay, its records may differ in their call. The source made the active and inactive calls. The call rests on the fitted dose curve.

What follows are molecules tested against Muscarinic acetylcholine receptor M1 (Homo sapiens) (UniProt P11229) (assay: Cholinergic receptor muscarinic 1 (CHRM1) small molecule antagonists, cell-based qHTS assay (AID 1963588; further: nearly all actives have a fitted effect of over 40% in size)). Details: CHRM1-CHO antagonist mode, calcium flux fluorescence; series mostly up to 61.5 µM; activity, negative = inhibition: at the top concentration.
Chain of Muscarinic acetylcholine receptor M1 (Homo sapiens) (P11229 whole entry, looked up): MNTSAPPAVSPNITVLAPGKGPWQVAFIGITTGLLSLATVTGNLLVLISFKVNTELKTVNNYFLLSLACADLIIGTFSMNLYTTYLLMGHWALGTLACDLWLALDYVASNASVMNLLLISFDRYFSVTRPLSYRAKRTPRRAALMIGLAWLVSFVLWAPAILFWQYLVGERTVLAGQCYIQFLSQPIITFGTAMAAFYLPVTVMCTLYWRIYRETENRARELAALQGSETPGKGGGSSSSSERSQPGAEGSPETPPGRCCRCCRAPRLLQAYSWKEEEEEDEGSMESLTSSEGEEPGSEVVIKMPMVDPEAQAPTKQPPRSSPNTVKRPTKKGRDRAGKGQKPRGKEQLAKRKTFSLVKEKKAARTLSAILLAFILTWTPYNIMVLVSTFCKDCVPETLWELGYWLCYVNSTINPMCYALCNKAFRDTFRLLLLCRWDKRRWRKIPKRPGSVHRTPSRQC
From the text: National Center for Advancing Translational Sciences [NCATS]
Division of Preclinical Innovation [DPI]
U.S. Environmental Protection Agency [EPA]
National Institutes of Environmental Health Sciences [NIEHS]
National Toxicology Program [NTP]
U.S. Food and Drug Administration [FDA]
The CHRM1 is a muscarinic receptor. This receptor plays a crucial role in learning and memory processes and has long been identified as a promising therapeutic target for the improvement of cognitive decline in Alzheimer's disease (AD). The CHRM1-CHO cell line stably expressing human muscarinic acetylcholine receptor M1 (CHRM1) can be used for screening agonists and antagonists of interactions between CHRM1 and its ligands. The CHRM1-CHO Calcium Flux Assay is a homogeneous fluorescence-based assay for detecting the intracellular calcium level using FDSS kinetic plate reader system.
Tox21 Assay Protocol Summary:
CHRM1-CHO cells were dispensed at 1000 cells/3uL/well in 1536-well black-clear bottom plates using a Multidrop Dispenser. After the assay plates were incubated at a 37 C/5% CO2 incubator for 18 h, 3 uL of Dye Loading Buffer was transferred to the assay plate by a Flying Reagent Dispenser. The assay plates were incubated at 37 C for 1h. For antagonist mode, 23 nL of compounds dissolved in DMSO, positive controls or DMSO only was transferred to the assay plate by a pin tool. After 5 min incubation at room temperature, 1.5 uL of acetylcholine at 50nM was added to each well. The fluorescence intensity in the plates was measured using FDSS 7000EX kinetic plate reader for 3 min at 1 sec intervals. Each test compound was measured at 15 concentrations in three independent runs.
On the % scale 0 is the no-effect control and ±100 the full control effect; potency means the concentration at half of the fitted maximal effect.

Row | Structure (SMILES) | Potency | activity, negative = inhibition
1 | CCOP(=S)(OCC)SCSC(C)(C)C | inactive | 
2 | C=CC(=O)OCC(C)C |  | -1.97% (inactive)
3 | O=S1OCC2C(CO1)C1(Cl)C(Cl)=C(Cl)C2(Cl)C1(Cl)Cl (stereo not given) | 37.5 µM (active) and inactive | 
4 | C1CCC2CCCCC2C1 (stereo not given) |  | -1.28% (inactive)
5 | C=CCSSCC=C |  | -6.21% (inactive)
6 | Nc1ncc([N+](=O)[O-])s1 | inactive | 
7 | OCCCl |  | 17.9% (inactive)
8 | O=Cc1cccc(Oc2ccccc2)c1 |  | -1.81% (inactive)
9 | ClCc1ccccn1 | inactive | 
10 | CNC(=O)Oc1ccccc1OC(C)C | inactive | 
11 | CO[C@@H]1[C@H](OC(=O)NC(=O)CCl)CC[C@]2(CO2)[C@H]1[C@@]1(C)O[C@@H]1CC=C(C)C |  | 56% [at 12.6 µM] (inactive)
12 | CCCCOC(=O)CCC(=O)OCCCC |  | -14.5% (inactive)
13 | O=C=NC1CCCCC1 |  | -5.17% (inactive)
14 | N#Cc1cc(Br)c(O)c(Br)c1 |  | -1.17% (inactive)
15 | CCNc1nc(Cl)nc(NC(C)(C)C#N)n1 | inactive | 
16 | COP(=S)(OC)Oc1ccc(S(=O)(=O)N(C)C)cc1 | inactive | 
17 | CC1(C)C(=O)NC(=O)NC1=O |  | 6.99% (inactive)
18 | O=c1c2ccccc2c(=O)c2c1cc(Cl)c1[nH]c3c([nH]c12)c(Cl)cc1c(=O)c2ccccc2c(=O)c13 |  | 9.82% (inactive)
19 | O=NN1CCCC1 | inactive | 
20 | CC(C)(C#N)N=NC(C)(C)C#N | inactive | 

Row | Structure (SMILES) | Potency | activity, negative = inhibition
21 | CCCn1cc[n+](C)c1 | inactive | 
22 | Cc1ccc(-c2nc3ccc(C)cn3c2CC(=O)N(C)C)cc1 |  | 1.57% [at 28.3 µM] (inactive)
23 | OC[C@@H](O)[C@H]1O[C@@H]2O[C@H](C(Cl)(Cl)Cl)O[C@@H]2[C@H]1O | inactive | 
24 | C=CCN1CC[C@]23CCCC[C@H]2[C@H]1Cc1ccc(O)cc13 |  | -17.6% [at 28.3 µM] (inactive)
25 | Clc1cnc(Oc2ccc(Oc3ncc(Cl)cc3Cl)cc2)c(Cl)c1 |  | -8.67% (inactive)
26 | O=C(O)CCl | inactive | 
27 | Nc1ncn[nH]1 | inactive | 
28 | O=C(Cl)OCc1ccccc1 |  | 8.71% (inactive)
29 | OCC1CO1 (stereo not given) | inactive | 
30 | O=[N+]([O-])/N=C1\NCCN1Cc1ccc(Cl)nc1 | inactive | 
31 | CC1CC(=O)O1 (stereo not given) | inactive | 
32 | S=C=S |  | -11.9% (inactive)
33 | N#CC1(N=NC2(C#N)CCCCC2)CCCCC1 |  | 35% (inactive)
34 | COc1ccc2c3c1O[C@H]1[C@H](O)CC[C@H]4[C@@H](C2)N(C)CC[C@@]341 |  | -5.62% (inactive)
35 | COC(=O)c1cncn1C(C)c1ccccc1 (stereo not given) |  | 21.5% [at 28.3 µM] (inactive)
36 | Clc1nc(Cl)nc(Nc2ccccc2Cl)n1 |  | -3.99% (inactive)
37 | CCCCN(CCCCO)N=O |  | 12.1% (inactive)
38 | CCN(CC)C(=S)S | inactive | 
39 | O=S(=O)(c1ccc(Cl)cc1)c1cc(Cl)c(Cl)cc1Cl | inactive | 
40 | O=S(=O)(O)C(F)(F)C(F)(F)C(F)(F)C(F)(F)C(F)(F)C(F)(F)F |  | 19% (inactive)
